Experiment [1] deals with T1, Serine/threonine-protein kinase Nek9 (Homo sapiens) (UniProt Q8TD19).
T1 sequence (whole entry): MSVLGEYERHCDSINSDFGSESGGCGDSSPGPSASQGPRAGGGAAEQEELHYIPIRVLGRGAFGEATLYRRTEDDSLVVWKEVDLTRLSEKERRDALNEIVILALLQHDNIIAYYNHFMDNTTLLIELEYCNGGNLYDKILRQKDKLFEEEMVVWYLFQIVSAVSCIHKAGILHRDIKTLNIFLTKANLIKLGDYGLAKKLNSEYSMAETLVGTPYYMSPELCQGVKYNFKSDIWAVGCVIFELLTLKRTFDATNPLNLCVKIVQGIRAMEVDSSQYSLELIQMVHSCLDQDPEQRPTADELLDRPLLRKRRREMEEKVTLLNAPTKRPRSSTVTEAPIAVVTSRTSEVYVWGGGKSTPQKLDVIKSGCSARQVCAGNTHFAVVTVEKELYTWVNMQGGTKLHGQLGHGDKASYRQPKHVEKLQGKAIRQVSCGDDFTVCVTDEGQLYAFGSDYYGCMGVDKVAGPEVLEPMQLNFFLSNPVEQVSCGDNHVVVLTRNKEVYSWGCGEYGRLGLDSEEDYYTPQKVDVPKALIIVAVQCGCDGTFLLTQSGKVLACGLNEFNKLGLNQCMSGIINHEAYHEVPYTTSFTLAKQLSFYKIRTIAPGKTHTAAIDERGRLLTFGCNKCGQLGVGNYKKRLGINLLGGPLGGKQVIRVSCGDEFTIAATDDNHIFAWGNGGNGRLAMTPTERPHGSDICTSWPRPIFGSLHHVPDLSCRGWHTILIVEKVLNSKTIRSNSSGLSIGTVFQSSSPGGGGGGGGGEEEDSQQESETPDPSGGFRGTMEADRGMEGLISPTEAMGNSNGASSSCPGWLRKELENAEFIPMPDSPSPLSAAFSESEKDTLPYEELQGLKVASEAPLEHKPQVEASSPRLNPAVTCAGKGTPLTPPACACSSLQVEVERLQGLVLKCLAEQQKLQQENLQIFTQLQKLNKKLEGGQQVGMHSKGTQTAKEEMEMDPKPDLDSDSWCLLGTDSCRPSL
To be noted: at 1 µM.

The target in experiment [2] is Serine/threonine-protein kinase PLK1 (Homo sapiens) (UniProt P53350). To be noted: at 0.1 µM.
Experiment [3] shares this target. To be noted: at 1 µM.
Experiment [4] deals with T2, Dual specificity protein kinase TTK (Homo sapiens) (UniProt P33981).
T2 sequence (whole entry): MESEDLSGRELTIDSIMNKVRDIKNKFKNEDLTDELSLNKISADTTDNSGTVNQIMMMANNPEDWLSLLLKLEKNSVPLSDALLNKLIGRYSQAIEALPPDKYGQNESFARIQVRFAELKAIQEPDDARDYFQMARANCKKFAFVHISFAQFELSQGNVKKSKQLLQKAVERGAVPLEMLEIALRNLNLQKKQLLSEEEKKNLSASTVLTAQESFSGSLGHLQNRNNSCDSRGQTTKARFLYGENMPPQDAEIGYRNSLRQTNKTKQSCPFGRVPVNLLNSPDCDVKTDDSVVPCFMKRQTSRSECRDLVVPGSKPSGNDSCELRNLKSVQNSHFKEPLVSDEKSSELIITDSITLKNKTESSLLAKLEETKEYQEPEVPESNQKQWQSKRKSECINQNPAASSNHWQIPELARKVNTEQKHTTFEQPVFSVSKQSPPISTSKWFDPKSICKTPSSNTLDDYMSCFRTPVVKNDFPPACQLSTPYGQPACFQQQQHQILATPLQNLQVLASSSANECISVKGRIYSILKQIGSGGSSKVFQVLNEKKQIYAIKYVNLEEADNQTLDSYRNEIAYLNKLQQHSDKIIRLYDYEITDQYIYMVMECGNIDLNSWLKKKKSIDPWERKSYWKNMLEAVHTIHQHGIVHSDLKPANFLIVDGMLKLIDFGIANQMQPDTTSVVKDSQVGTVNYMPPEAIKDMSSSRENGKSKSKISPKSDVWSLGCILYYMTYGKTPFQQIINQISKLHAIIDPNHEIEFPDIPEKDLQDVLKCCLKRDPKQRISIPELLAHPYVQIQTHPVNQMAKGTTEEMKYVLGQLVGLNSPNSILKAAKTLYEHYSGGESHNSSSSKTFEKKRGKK
The following applies: at 0.1 µM.

Experiment [5] has as its system T3, Receptor-type tyrosine-protein kinase FLT3 (Homo sapiens), P36888 [D835Y].
T3 sequence (whole entry): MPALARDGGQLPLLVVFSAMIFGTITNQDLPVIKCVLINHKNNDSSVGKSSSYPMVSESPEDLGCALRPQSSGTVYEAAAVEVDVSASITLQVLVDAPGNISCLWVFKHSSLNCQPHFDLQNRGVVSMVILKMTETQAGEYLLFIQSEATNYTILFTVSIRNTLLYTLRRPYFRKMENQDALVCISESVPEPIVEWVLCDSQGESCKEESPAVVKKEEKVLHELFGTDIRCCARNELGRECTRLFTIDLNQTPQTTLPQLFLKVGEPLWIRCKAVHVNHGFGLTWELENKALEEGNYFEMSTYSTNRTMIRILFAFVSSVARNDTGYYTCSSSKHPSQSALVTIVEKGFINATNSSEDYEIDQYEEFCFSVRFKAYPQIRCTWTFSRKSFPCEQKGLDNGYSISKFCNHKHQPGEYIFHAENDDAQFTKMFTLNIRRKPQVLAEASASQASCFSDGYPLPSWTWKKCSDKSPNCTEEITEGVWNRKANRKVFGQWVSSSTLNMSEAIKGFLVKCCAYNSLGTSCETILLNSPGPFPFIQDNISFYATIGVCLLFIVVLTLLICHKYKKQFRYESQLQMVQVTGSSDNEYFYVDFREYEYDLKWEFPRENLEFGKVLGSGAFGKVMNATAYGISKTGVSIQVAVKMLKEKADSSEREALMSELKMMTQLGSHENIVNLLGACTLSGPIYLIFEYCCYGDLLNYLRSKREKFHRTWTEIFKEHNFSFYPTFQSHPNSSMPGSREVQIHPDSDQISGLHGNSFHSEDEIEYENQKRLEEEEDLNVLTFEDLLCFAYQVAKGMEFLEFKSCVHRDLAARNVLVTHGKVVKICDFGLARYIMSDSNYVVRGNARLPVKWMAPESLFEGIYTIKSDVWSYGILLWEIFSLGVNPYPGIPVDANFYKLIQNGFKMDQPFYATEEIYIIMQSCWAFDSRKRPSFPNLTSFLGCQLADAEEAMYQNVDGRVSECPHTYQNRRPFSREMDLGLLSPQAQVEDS
To be noted: at 1 µM.

Experiment [6] concerns the target Vascular endothelial growth factor receptor 3 (Homo sapiens) (UniProt P35916). To be noted: at 0.1 µM.
The target is the same in experiment [7]. The following applies: at 1 µM.
Experiment [8] has as its target Macrophage colony-stimulating factor 1 receptor (Homo sapiens) (UniProt P07333). To be noted: at 0.1 µM.
For experiment [9] the target is unchanged. To be noted: at 1 µM.
Experiment [10] deals with Tyrosine-protein kinase Fyn (Homo sapiens) (UniProt P06241). The following applies: at 0.1 µM.
The target is the same in experiment [11]. To be noted: at 1 µM.
Experiment [12] concerns the target Tyrosine-protein kinase HCK (Homo sapiens) (UniProt P08631). To be noted: at 0.1 µM.
Experiment [13] shares this target. To be noted: at 1 µM.
In experiment [14] the target is Insulin-like growth factor 1 receptor (Homo sapiens) (UniProt P08069). To be noted: at 0.1 µM.
The target is the same in experiment [15]. To be noted: at 1 µM.
Experiment [16] addresses Insulin receptor (Homo sapiens) (UniProt P06213). The following applies: at 0.1 µM.
For experiment [17] the target is unchanged. The following applies: at 1 µM.
Experiment [18] addresses Insulin receptor-related protein (Homo sapiens) (UniProt P14616). The following applies: at 0.1 µM.
Experiment [19] shares this target. To be noted: at 1 µM.
In experiment [20] the target is T4, Tyrosine-protein kinase ITK/TSK (Homo sapiens) (UniProt Q08881).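 Further: mean percent inhibition of ITK from the GSK PKIS screen.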
T4 sequence (whole entry): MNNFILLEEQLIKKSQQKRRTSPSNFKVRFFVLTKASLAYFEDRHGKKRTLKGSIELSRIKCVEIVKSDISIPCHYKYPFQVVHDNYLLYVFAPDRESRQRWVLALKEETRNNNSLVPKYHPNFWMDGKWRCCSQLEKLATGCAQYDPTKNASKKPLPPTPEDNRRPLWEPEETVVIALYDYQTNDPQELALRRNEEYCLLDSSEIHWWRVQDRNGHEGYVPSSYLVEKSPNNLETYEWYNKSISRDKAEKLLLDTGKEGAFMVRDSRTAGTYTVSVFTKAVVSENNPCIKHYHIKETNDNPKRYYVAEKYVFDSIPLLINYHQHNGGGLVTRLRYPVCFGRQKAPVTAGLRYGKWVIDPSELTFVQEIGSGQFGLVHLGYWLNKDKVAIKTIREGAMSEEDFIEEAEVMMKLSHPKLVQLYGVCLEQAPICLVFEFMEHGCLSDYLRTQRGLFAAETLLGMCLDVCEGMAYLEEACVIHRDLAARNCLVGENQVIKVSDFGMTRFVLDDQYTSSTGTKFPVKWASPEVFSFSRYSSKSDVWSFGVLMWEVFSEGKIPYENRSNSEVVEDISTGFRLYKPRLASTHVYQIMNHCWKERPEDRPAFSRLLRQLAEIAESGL
The following applies: at 0.1 µM.

Sequence of Vascular endothelial growth factor receptor 3 (Homo sapiens) (P35916 whole entry): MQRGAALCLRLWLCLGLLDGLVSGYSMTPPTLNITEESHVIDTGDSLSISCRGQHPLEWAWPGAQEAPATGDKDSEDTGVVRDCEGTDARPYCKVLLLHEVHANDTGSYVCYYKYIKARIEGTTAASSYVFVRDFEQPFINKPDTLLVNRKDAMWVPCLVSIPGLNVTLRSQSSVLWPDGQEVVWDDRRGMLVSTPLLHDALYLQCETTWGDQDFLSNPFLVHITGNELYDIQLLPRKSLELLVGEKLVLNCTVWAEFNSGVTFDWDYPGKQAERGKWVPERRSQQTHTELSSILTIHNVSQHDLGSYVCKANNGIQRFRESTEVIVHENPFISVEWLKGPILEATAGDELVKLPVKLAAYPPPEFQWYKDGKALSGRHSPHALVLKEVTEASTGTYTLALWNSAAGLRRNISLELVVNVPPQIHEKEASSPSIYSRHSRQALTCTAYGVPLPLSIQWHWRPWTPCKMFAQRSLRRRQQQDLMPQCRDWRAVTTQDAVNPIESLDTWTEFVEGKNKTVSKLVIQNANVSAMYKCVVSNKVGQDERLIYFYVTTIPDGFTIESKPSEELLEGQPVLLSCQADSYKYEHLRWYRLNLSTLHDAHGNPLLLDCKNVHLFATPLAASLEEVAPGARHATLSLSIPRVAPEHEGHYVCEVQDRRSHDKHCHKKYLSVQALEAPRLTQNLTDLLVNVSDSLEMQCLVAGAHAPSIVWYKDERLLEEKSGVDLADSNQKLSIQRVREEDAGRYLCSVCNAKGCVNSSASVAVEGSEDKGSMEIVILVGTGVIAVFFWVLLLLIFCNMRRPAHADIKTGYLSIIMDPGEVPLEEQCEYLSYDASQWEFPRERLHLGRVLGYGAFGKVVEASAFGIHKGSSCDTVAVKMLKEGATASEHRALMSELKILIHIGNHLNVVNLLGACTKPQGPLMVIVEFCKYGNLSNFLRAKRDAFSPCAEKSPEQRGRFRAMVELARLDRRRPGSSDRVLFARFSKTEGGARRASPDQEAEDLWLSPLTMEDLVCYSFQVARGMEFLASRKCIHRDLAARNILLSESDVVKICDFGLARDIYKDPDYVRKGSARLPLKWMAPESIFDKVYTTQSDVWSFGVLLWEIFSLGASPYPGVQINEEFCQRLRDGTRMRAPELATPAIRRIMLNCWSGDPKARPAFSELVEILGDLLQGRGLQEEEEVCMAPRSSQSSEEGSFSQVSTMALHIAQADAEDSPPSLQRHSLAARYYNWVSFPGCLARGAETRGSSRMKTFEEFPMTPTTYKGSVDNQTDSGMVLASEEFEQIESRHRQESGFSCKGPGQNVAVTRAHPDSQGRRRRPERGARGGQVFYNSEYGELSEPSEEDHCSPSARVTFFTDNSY
Sequence of Insulin receptor (Homo sapiens) (P06213 28-758 limits assumed): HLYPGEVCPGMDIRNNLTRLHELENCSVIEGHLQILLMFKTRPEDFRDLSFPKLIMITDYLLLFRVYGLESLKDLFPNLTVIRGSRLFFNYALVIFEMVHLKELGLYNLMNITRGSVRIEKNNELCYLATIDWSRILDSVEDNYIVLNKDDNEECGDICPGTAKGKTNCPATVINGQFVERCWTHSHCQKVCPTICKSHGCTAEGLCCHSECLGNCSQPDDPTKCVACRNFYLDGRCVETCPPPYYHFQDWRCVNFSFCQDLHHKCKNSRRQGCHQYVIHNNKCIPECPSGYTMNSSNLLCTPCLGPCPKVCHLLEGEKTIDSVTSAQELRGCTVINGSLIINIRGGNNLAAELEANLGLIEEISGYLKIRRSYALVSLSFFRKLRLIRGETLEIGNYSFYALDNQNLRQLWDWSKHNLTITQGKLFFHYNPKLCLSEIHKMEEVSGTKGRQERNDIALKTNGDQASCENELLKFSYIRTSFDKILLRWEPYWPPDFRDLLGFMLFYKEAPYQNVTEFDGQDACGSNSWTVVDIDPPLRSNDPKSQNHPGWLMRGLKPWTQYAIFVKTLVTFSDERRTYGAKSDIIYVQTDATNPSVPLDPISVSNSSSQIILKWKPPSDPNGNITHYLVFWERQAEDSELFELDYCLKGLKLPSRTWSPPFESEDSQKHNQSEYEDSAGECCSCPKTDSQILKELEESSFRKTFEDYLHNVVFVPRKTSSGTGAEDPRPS
Sequence of Insulin receptor (Homo sapiens) (P06213 763-1382 limits assumed): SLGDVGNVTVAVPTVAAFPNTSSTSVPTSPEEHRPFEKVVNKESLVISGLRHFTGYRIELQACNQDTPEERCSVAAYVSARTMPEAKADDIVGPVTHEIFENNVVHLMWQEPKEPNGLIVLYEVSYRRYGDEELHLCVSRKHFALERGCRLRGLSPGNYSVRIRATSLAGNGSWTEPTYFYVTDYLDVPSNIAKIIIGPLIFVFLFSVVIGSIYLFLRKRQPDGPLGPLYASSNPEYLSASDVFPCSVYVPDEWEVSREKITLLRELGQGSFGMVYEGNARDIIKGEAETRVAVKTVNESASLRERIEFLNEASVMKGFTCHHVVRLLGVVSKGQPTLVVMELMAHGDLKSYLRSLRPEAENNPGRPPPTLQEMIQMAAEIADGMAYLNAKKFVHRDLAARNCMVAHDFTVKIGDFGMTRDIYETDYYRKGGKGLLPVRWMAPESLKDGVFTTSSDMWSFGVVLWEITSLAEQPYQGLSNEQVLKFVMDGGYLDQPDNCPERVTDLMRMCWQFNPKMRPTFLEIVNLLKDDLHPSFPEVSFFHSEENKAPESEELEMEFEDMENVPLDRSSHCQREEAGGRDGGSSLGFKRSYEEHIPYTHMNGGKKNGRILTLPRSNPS
Sequence of Macrophage colony-stimulating factor 1 receptor (Homo sapiens) (P07333 whole entry): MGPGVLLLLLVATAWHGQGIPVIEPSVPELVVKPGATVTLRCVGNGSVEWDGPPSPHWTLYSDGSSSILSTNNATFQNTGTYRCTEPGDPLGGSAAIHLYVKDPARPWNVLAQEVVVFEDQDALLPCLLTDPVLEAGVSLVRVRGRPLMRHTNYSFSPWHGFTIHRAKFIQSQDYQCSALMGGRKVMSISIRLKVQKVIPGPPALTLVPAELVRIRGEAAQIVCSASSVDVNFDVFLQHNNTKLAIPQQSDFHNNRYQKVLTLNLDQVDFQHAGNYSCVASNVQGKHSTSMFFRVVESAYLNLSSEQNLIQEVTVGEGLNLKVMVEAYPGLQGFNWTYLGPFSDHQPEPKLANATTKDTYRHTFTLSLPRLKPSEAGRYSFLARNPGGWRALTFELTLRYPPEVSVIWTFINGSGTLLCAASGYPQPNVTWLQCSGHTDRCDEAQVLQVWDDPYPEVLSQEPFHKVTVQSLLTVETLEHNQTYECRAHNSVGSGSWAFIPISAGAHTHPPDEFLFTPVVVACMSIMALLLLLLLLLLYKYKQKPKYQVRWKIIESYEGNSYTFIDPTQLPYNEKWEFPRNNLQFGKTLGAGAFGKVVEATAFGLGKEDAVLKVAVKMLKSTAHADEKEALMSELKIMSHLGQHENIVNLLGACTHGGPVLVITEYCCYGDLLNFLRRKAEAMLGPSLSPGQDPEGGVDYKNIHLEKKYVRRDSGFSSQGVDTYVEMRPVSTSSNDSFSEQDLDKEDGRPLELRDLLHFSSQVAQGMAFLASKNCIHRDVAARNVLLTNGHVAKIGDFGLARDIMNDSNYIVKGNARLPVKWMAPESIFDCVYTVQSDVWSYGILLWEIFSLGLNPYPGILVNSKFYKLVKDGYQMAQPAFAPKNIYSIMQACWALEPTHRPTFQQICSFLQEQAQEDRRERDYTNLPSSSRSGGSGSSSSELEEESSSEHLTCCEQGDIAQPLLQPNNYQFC
Sequence of Insulin-like growth factor 1 receptor (Homo sapiens) (P08069 31-736 limits assumed): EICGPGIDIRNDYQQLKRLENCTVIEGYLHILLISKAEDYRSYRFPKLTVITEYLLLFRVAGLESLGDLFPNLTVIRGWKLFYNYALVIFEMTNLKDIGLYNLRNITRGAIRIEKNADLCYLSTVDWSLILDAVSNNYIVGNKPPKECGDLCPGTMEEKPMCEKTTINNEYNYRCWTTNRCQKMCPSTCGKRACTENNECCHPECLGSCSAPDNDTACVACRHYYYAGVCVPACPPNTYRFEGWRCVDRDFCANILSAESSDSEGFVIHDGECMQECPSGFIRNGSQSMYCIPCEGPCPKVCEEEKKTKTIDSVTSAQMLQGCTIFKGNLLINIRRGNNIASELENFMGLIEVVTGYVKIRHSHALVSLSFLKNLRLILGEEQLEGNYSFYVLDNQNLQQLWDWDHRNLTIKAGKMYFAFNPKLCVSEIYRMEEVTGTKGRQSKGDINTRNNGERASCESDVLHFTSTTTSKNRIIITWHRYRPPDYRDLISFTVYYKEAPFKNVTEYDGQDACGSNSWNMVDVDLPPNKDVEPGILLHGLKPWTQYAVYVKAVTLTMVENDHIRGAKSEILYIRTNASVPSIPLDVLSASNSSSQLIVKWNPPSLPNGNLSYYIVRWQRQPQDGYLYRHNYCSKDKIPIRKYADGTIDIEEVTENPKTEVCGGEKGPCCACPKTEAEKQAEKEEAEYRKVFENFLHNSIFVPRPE
Sequence of Insulin-like growth factor 1 receptor (Homo sapiens) (P08069 741-1367 limits assumed): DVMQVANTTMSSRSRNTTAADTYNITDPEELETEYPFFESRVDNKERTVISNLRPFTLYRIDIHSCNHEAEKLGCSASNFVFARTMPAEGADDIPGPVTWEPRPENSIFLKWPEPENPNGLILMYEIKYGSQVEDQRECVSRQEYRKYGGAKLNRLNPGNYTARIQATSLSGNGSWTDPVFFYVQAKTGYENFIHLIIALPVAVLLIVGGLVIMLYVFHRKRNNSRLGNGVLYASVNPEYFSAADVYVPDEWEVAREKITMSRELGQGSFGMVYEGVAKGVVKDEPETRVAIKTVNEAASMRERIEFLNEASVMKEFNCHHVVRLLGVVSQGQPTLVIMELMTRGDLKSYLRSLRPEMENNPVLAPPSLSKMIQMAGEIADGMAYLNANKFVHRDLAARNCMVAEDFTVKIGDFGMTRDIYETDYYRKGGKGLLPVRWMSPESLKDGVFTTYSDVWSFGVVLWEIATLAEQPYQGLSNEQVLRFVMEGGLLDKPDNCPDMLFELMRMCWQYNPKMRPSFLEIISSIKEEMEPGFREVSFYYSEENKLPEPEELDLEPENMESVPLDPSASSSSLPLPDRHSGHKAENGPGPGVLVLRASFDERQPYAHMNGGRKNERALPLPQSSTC

For orientation: inhibition means the change of the read-out against control, counted positive when it falls. `O=C1NC(=O)C(N2CCc3ccccc32)=C1c1ccc(Cl)cc1`: the inhibition amounted to 6.39% in [1]; 3.88% in experiment [2]; 2.74% in experiment [3]; 7.71% in experiment [4]; 14.7% in experiment [5]; 1.62% in experiment [6]. The inhibition in [7] was determined as 0.97%; in [8], 4.95%; in experiment [9], 4.62%; in experiment [10], 4.56%; in [11], 4.67%; in [12] it was 8.78%. The inhibition was 12.7% in [13]; 2.02% in experiment [14]; 2.75% in experiment [15]; 6.09% in experiment [16]; 5.24% in experiment [17]; 2.18% in experiment [18]. For the same molecule, the inhibition was found to be 2.1% in experiment [19] and 1.5% in [20].

`CCCN1CCC(Oc2cc(Nc3nc(Nc4cccc(F)c4C(N)=O)c4cc[nH]c4n3)c(OC)cc2Cl)CC1`: the inhibition in [1] was -2.13%; in experiment [2], 8.91%; in [3], 47.5%; in experiment [4], 3.35%; in experiment [5], -3.06%; in [6] it was 12.3%. Also, the inhibition in experiment [7] was 14.6%; in experiment [8], -0.53%; in experiment [9] it was 3.9%; in [10], 1.38%; in experiment [11], 3.01%; in experiment [12] it was 4.1%. Also, the inhibition in experiment [13] amounted to 7.31%; in [14], 57.2%; in experiment [15], 91.8%; in [16] it was 64%; in [17], 88%; in experiment [18], 4.74%. Also, the inhibition in experiment [19] was 37.6%; in experiment [20] it was 0.65%.

As for `COc1cccc(-n2ncc3c(N/N=C/c4cccc(F)c4)ncnc32)c1`, the inhibition was 3.11% in experiment [1]; 3.32% in experiment [2]; 3.39% in [3]; 6.88% in [4]; 14.1% in experiment [5]; -8.81% in experiment [6]. Besides, the inhibition was -1.89% in experiment [7]; -0.57% in [8]; 3.43% in experiment [9]; 4.02% in experiment [10]; 31.5% in experiment [11]; 5.13% in [12]. In addition, the inhibition in experiment [13] was 20.8%; in experiment [14], -6.82%; in experiment [15], -4.04%; in [16], 6.33%; in experiment [17], 5.41%; in experiment [18], 0.81%. For the same molecule, the results for the inhibition in experiment [19] and in [20] were 0.48% and -3.25%, respectively.
